Data taken from article PMC5540273 (PLoS ONE, 2017).

How the values were obtained:
Conditions in all cases: concentration: 1 μM, replicates: in singlicate; n = 1
NDR1 = system: T1, NDR1
T1 construct: gene STK38

NDR2 = system: NDR2
NEK10 = system: NEK10
NEK11 = system: NEK11
NEK1 = system: NEK1
NEK2 = system: NEK2
NEK3 = system: NEK3
NEK4 = system: NEK4
NEK5 = system: NEK5
NEK6 = system: NEK6
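Further: KINOMEscan kinase panel screen.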

Row | SMILES | %Inh (NDR1) [%] | %Inh (NDR2) [%] | %Inh (NEK10) [%] | %Inh (NEK11) [%] | %Inh (NEK1) [%] | %Inh (NEK2) [%] | %Inh (NEK3) [%] | %Inh (NEK4) [%] | %Inh (NEK5) [%] | %Inh (NEK6) [%]
1 | Nc1ncnc2[nH]c(-c3ccccc3)nc12 [AH5015] | 0 | 0 | 49 | 71 | 4 | 18 | 53 | 26 | 32 | 0
2 | O=c1cc(N2CCOCC2)nc2n(Cc3cccc(Cl)c3Cl)ccn12 [GSK2286295] | 12 | 0 | 0 | 0 | 0 | 4 | 1 | 6 | 4 | 0
3 | Cl.O=C(Nc1cccc(-c2nn3ncccc3c2-c2ccnc(Nc3cccnc3)n2)c1)c1c(F)cccc1F [GSK312879] | 0 | 0 | 7 | 0 | 0 | 14 | 0 | 23 | 0 | 0
4 | COc1ccc(Nc2nccc(-c3cccc(NC(=O)c4cc5cc(F)ccc5[nH]4)c3)n2)cc1 [GSK1229782] | 0 | 34 | 40 | 16 | 12 | 3 | 12 | 9 | 29 | 1
5 | Fc1cc(Cl)ccc1Nc1ccnc2cc(I)ccc12 [GW551191] | 18 | 0 | 25 | 0 | 0 | 4 | 0 | 11 | 0 | 0
6 | O=C(Nc1ccc2c(c1)OCO2)NC1CCN(c2ccnc(Nc3ccc(F)cc3)n2)C1 (centres unmarked) [GSK1379724] | 0 | 0 | 11 | 0 | 0 | 0 | 17 | 20 | 25 | 0
7 | O=S(=O)(c1ccc(-c2ccnc3[nH]ccc23)cc1)N1CCCC1 [GSK846226] | 33 | 38 | 15 | 0 | 12 | 16 | 16 | 0 | 31 | 0
8 | COc1cc(Nc2nccc(N3CCC(NC(=O)Nc4cc(C)ccc4C)C3)n2)cc(OC)c1OC (centres unmarked) [GSK1379762] | 0 | 0 | 20 | 0 | 22 | 25 | 9 | 4 | 91.6 | 1
9 | Cl.NC(=O)c1cccc(Nc2nccc(Nc3ccc(Oc4cccc(Cl)c4)c(Cl)c3)n2)c1 [GW659008] | 0 | 0 | 0 | 0 | 0 | 0 | 0 | 1 | 32 | 0
10 | CC1=C(C(=O)Nc2cc3cn[nH]c3cc2F)C(c2ccc(C(F)(F)F)cc2)CC(=O)N1 (centres unmarked) [GSK429286] | 23 | 0 | 7 | 0 | 0 | 0 | 6 | 24 | 0 | 0
11 | O=C(Nc1ccccc1)Nc1cccc(Oc2ccc3nccn3n2)c1 | 4 | 0 | 0 | 0 | 0 | 0 | 8 | 0 | 0 | 0
12 | CC(C)(C)c1ccc(C(=O)Nc2cn3cc(-c4cccnc4)ccc3n2)cc1 | 49 | 0 | 2 | 0 | 13 | 8 | 54 | 0 | 31 | 13
13 | O=C(O)COc1ncnc2cc(-c3ccc4[nH]ncc4c3)sc12 | 24 | 0 | 48 | 1 | 0 | 0 | 87 | 10 | 25 | 22
14 | O=C(Nc1n[nH]c2nc(-c3nccs3)c(Br)cc12)C1CCCC1 [SB-742609] | 0 | 0 | 15 | 0 | 0 | 0 | 14 | 38 | 0 | 0
15 | COc1ccc(Nc2nccc(NCCNC(=O)Nc3ccccc3F)n2)cc1 [GSK1379901] | 26 | 0 | 13 | 0 | 0 | 0 | 19 | 0 | 3 | 0
16 | Cn1cncc1-c1ccc2ncnc(Nc3ccc(OCc4ccccc4)cc3)c2c1 [GW320571] | 0 | 0 | 3 | 0 | 0 | 0 | 0 | 11 | 0 | 6
17 | Cl.c1ccc(-c2n[nH]cc2-c2ccnc(-c3ccc(CN4CCOCC4)cc3)c2)nc1 [GW776245] | 14 | 31 | 0 | 0 | 0 | 21 | 14 | 0 | 6 | 22
